Assay outcomes from PubChem BioAssay.
Rows were chosen to be rich in hits. Some 4.8% of all compounds tested hit in one or more screens of this group.
DAX1 inh-1 – DAX1 (NR0B1) inhibitors on StAR promoter, primary screen, cell-based, luminescence, SF-1 (NR5A1), full-length DAX-1; HEK293T StAR-luciferase reporter, SF-1/DAX-1 repression relief; inhibition, % at 6.8 µM; actives 1.1% (n = 370,000); AID 652010, 2013;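 active means inhibition above the mean over all tested compounds plus 3 SD, cut at about 3.6% in these data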;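 further: 0% = DAX-1 cells with DMSO and 100% = cells lacking DAX-1 with DMSO; higher inhibition means more luminescence from relief of DAX-1 repression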
SMARCA2 act – SMARCA2 (BRM) function activators, primary screen, cell-based, luminescence, high throughput; MG213 cells, MMTV-luciferase reporter, dexamethasone, overnight; activation, % at 9.1 µM; actives 1% (n = 370,000); in the data active means activation above about 7.8%;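 further: 0% = vehicle wells and 100% = reference activator wells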
DAX1 inh-2 – DAX1 (NR0B1) inhibitors, primary screen, cell-based, HEK293, Gal4-DAX1, luciferase luminescence; Nuclear receptor subfamily 0 group B member 1 (Homo sapiens), P51843; HEK293 Gal4-DAX1 luciferase reporter; inhibition, % at 6.75 µM; actives 0.99% (n = 340,000); AID 504766, 2011;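 active means inhibition above the mean over all tested compounds plus 3 SD, cut at about 4.2% in these data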;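 further: 0% = DAX1-transfected cells with DMSO and 100% = empty-vector control cells with DMSO; inhibition shows as a rise in luminescence from relieved DAX1 repression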
hgDAF-12 ag – H. glycines DAF-12 receptor agonists, primary screen, cell-based, luminescence, HEK293, GAL4 fusion, UAS-luciferase | Nuclear hormone receptor DAF-12 (Heterodera glycines), GAL4 fusion | HEK293 GAL4-hgDAF12 UAS-luciferase reporter, agonist luminescence; normalized to butyrate control | activation, % at 6.8 µM | actives 1.8% (n = 370,000);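 active means activation above a cutoff set at the mean of all screened compounds plus 3 SD, cut at about 10% in these data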;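 further: 0% = DMSO wells and 100% = sodium butyrate wells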
ssDAF12 agonist – S. stercoralis DAF-12 nuclear receptor activators, primary screen, cell-based, luminescence, HEK293, GRIP1 co-expression, lit1-tk-luc; activation, % at 6.8 µM; actives 1% (n = 370,000); HEK293 ssDAF-12/GRIP1 lit1-tk-luc reporter; % of 3 µM dafachronic acid response; AID 652126, 2013;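 active means activation above the mean over all tested compounds plus 3 SD, cut at about 0.9% in these data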;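 further: 0% = DMSO-only wells and 100% = 3 µM delta7-dafachronic acid wells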
hcDAF-12 act – H. contortus DAF-12 nuclear receptor activators, primary screen, cell-based, luminescence, HEK293, lit1-tk-luc reporter; HEK293 hcDAF-12 lit1-tk-luc reporter; 0% DMSO, 100% Δ7-dafachronic acid; activation, % at 6.8 µM; actives 1.4% (n = 370,000); AID 652067, 2013;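 active means activation above the mean of all tested compounds plus 3 SD, cut at about 5.5% in these data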;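 further: 100% = response to 3 µM Δ7-dafachronic acid high control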
LXR ag – LXR agonists, Gal4 luciferase reporter, confirmation, counter-screen for hcDAF-12 agonist project, cell-based, luminescence, HEK293, H. contortus campaign | activation, % at 6.8 µM | HEK293 Gal4-LXR tk-luc reporter, 24 h; normalized: DMSO 0%, positive control 100% | 3,400 tested, under 10 active | shares compounds with hcDAF-12 act;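 active means mean percent activation of the reporter above a cutoff set as the average over tested compounds plus their standard deviation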
Target sequence (P55055 whole entry, looked up, the tested form may be a part): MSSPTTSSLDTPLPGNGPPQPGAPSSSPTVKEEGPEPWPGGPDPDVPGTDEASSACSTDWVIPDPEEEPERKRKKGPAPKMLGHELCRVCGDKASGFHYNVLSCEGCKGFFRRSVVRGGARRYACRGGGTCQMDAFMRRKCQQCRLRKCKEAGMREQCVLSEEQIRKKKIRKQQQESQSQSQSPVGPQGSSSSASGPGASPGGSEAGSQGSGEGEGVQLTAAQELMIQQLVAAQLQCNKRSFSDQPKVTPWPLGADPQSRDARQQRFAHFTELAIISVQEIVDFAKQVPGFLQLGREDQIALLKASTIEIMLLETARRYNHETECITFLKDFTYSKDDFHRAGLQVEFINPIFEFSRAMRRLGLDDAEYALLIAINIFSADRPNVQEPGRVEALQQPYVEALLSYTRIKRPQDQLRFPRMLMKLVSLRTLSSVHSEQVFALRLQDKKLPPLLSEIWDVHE
hcDAF12 conf – H. contortus DAF-12 receptor agonists, confirmation, cell-based, luminescence, HEK293, lit1-tk-luc, triplicate | activation, % at 6.8 µM | shares compounds with hcDAF-12 act | AID 743032, 2013 | actives 61% (n = 3,400) | HEK293 hcDAF-12 lit1-tk-luc reporter; % of Δ7-dafachronic acid response;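 active means mean activation across triplicate tests above the threshold derived from the earlier primary screen, cut at about 5.5% in these data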;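 further: 0% = DMSO only wells and 100% = 3 µM Δ7-dafachronic acid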
An asterisk follows results filed as active; x = no result shown.

SMILES	DAX1 inh-1	SMARCA2 act	DAX1 inh-2	hgDAF-12 ag	ssDAF12 agonist	hcDAF-12 act	LXR ag	hcDAF12 conf
CCN(CC)c1ccc(/C=N/N2C(=O)c3ccccc3C2=O)c(O)c1	0	0	0	2	-1	6.6*	0	1
COc1ccc(OCC(O)CN(C)C(=O)/C=C/c2cccc([N+](=O)[O-])c2)cc1 (stereo not given)	0	0	0	-1	-1	1	x	x
NS(=O)(=O)c1ccc(CCNc2nc3c(-c4cccc(F)c4)nnn3c3ccccc23)cc1	0	1	2	0	1.3*	7.1*	-1	1
Cc1ccnc(NS(=O)(=O)c2ccc(NC(=O)c3ccc(S(=O)(=O)N4CC(C)OC(C)C4)cc3)cc2)n1 (stereo not given)	1	0	0	0	-1	19*	0	1
O=C(CCN1CCC(c2ccccc2)C1)c1cccs1 (stereo not given)	0	-3	0	-1	-1	-1	x	x
CCS(=O)(=O)N1CCN(Cc2c[nH]c3ccccc23)CC1	1	-2	-1	9	0	7.4*	0	3
Cc1c(C(=O)N2CCc3ccccc32)oc2ccccc12	4.4*	6	3	19*	4.6*	14*	1	18*
Cc1ccc(OC(=O)c2oc3ccc(F)cc3c2C)c(C)c1	0	5	1	11*	1	8.1*	0	3
NC(=O)CSc1nnc(-c2ccccn2)n1Cc1ccco1	0	-1	2	1	-1	1	x	x
Cc1ccc(CN2CCNC(=O)C2CC(=O)N(C)CCc2ccccc2)cc1 (stereo not given)	-1	2	0	0	0	-1	x	x
Cc1ccc(NC(=S)N2CCCC(CO)C2)c(C)c1 (stereo not given)	2	2	2	11*	0	6.9*	0	2
N#Cc1ccsc1NC(=O)CSc1nnnn1-c1ccc(O)cc1	0	1	1	5	0	7.4*	0	5
Cc1ccccc1NCc1nc2ccccc2n1C	3	4	3	10	1.0*	8.4*	1	6.2*
CCCSc1nnc(-c2ccccc2N)c(=O)[nH]1	3	0	3	8	0	7.1*	1	7.2*
CCOC(=O)c1cccc(NC(=O)CSc2nnc(-c3ccncc3)n2CCCOC)c1	0	-1	-1	2	-1	-1	x	x
O=[N+]([O-])c1ccccc1/C=C/C=Nn1c(-c2ccc(F)cc2)n[nH]c1=S	0	6	x	3	0	6.6*	0	5
Cn1nc(-c2ccc(Cl)cc2)c2cc(C(=O)NCCCN3CCCC3)sc21	1	0	3	6	0	9.5*	0	6.5*
CCCCCCC[C@@H](C/C=C/CCC(=O)O)OC	-1	-2	2	-5	-1	-1	x	x
Cc1nn(-c2ccc(Cl)cc2)c(=O)c2ccccc12	3	6	2	9	1.1*	7.2*	1	9.9*
CCOc1ccc(C(=O)Nc2ccc(C(F)(F)F)n(C)c2=O)cc1	0	2	2	-2	-2	-1	x	x
Cc1ccsc1/C=N/NC(=O)C(O)c1ccccc1 (stereo not given)	0	2	1	0	-2	2	x	x
S=C1NC2=C(CCCC2=C2SCCCS2)C(c2ccccc2)N1 (stereo not given)	0	2	-1	-3	-1	-1	x	x
COc1ccccc1C(=O)Nc1nnc(SCC(=O)NCc2ccco2)s1	x	x	0	x	x	x	x	x
CCCCCC(=O)NNC(=O)c1c(O)c2ccccc2n(CC)c1=O	0	-3	0	3	-1	0	x	x
CCCCNC(=O)O/N=C(\N)CS(=O)(=O)C(C)(C)C	0	0	3	-1	-1	-1	x	x
SMILES	DAX1 inh-1	SMARCA2 act	DAX1 inh-2	hgDAF-12 ag	ssDAF12 agonist	hcDAF-12 act	LXR ag	hcDAF12 conf
COc1ccc(C(C(=O)NC2CCCC2)N(C(=O)c2ccco2)c2ccccc2OC)cc1 (stereo not given)	0	1	-1	1	-1	0	x	x
Cc1ccc(SCC(=O)Nc2ccc(N3CCN(c4ccccc4)CC3)c(F)c2)cc1	0	-4	0	1	-1	0	x	x
CN(C)CCn1c(NC(=O)c2ccc(Cl)cc2)nc2ccccc21	3.8*	8	1	5	0	7.1*	1	9.9*
Cc1cccc(/C(N)=N/OC(=O)c2cccc3ccccc23)c1	3	0	2	5	0.9*	7.0*	0	6.3*
COc1ccc(CNC(=O)C(=O)c2cn(CC(=O)N3CCCC3)c3ccccc23)cc1	0	1	0	1	0	7.2*	0	3
c1ccc(-c2cnc(CSc3nnc4ccccn34)o2)cc1	3	1	2	12*	0	8.5*	1	5.8*
CC(C)OCCCn1c(=NC(=O)c2ccncc2)c(C#N)cc2c(=O)n3ccccc3nc21	0	-3	1	-1	-1	-1	x	x
Cc1ccc(CC(=O)Nc2cc([N+](=O)[O-])ccc2F)cc1	0	1	0	-1	-1	-2	x	x
CCCS(=O)(=O)Nc1c(C(=O)OC)[nH]c2ccccc12	0	1	-1	1	-1	10*	0	4
O=[N+]([O-])c1ccc(-c2ccc(S(=O)(=O)N3CCOCC3)cc2)cc1	0	-1	4.5*	2	-1	6.6*	0	1
NC(=O)CC(NC(=O)c1ccc(Br)cc1)c1ccc(NCCc2ccc(F)cc2)c([N+](=O)[O-])c1 (stereo not given)	-1	1	0	-2	-2	-1	x	x
N#CC1(Nc2ccc3ccccc3c2)CCCC1	4.1*	0	3	9	0	6.9*	0	7.0*
O=c1c2ccccc2cnn1-c1ccc(Cl)cc1	3	7	1	17*	1.9*	12*	2	10*
